# This is a sample that favours compounds with a hit; in the whole collection about 19% have one here.
# TDP1 cell CPT: growth inhibition of DT40 Tdp1-/-;hTDP1 cells with camptothecin (screen for TDP1 inhibitors). hit rate 12% among 420,000. Potency, µM (series often up to 46.2 µM), hits mostly inhibitors. chicken DT40 Tdp1-/-;hTDP1 cells + 20 nM CPT, ATP luminescence, 48 h; note: nearly all actives have a fitted effect of over 55% in size
#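 Chicken DT40 Tdp1-/- cells complemented with human TDP1, 400 cells/well, exposed to compounds plus 20 nM camptothecin for at least 48 h at 37 C; viability read as ATP content by CellTiter-Glo luminescence.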
# IL-1B inflam inh: blocks inflammasome-driven IL-1 beta release. THP-1 LPS/ATP IL-1B secretion, AlphaLISA, 16 h; hits give low values. AID 743279. hit rate 4.7% among 360,000. activity change, % at 57.5 µM; in the data active = activity change below about -50%; inconclusive = mostly about -30% to -49%
#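 Secreted IL-1B measured by AlphaLISA bead assay after 16 h compound exposure of THP-1 cells; compounds (final up to 57.5 uM) added 1 h before LPS (250 ng/mL) and ATP (1.25 mM) stimulation; lower signal means less secretion.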
# TGFb inhibitor: inhibitors of TGF-b signaling. HepG2 CAGA-GFP TGF-b/SMAD3 reporter, GFP fluorescence, 18 h; TGF-beta stimulated, 500 pg/mL final. AID 588855. Potency, µM (highest dose often 46.1 µM), actives largely listed as inhibitors. hit rate 1.2% among 410,000; note: nearly all actives have a fitted effect of over 65% in size
#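 Inhibition of TGF-beta-driven CAGA-GFP reporter expression in HEPG2 cells is measured by cellular GFP fluorescence after 18 h stimulation with 500 pg/mL recombinant TGF-beta in 1% FBS medium at 37 degrees C.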
# HepG2 tox: counter-screen for TGF-b inhibitors: cytotoxicity in HepG2 cells | hit rate 0.76% among 410,000 | Potency, µM (top dose mostly 46.1 µM), hits mostly cytotoxic | HepG2 CAGA-GFP viability, ATP luminescence, 18 h
#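 HepG2 CAGA-GFP cells (1000/well, DMEM with 1% FBS) received compound, then TGF-beta at 500 pg/mL final, and were incubated 18 hours at 37 degrees C. Viability was read by CellTiter-Glo luminescence. Media-only wells were set as complete cell-killing and DMSO as no toxicity.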
# TDP1 cell noCPT: qHTS for Inhibitors of human tyrosyl-DNA phosphodiesterase 1 (TDP1): qHTS in cells in absence of CPT. Potency, µM (doses to about 46.2 µM), hits mostly inhibitors. AID 686978, 2013. DT40 Tdp1-/- hTDP1 cells, no CPT, ATP luminescence, 48 h. hit rate 15% among 420,000; note: nearly all actives have a fitted effect of over 55% in size
#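 No-CPT arm: Tdp1-/-;hTDP1 DT40 cells (400/well) plus compounds, incubated ≥48 hr at 37 °C. Readout CellTiter-Glo luminescence.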
# ASM inhibitor: inhibitors of human secretory acid sphingomyelinase; placental ASM, HMU-PC fluorogenic substrate, 60 min; Potency, µM (series often up to 57.5 µM), hits mostly inhibitors; hit rate 0.006% among 340,000
# Target sequence (P17405 47-631 limits assumed): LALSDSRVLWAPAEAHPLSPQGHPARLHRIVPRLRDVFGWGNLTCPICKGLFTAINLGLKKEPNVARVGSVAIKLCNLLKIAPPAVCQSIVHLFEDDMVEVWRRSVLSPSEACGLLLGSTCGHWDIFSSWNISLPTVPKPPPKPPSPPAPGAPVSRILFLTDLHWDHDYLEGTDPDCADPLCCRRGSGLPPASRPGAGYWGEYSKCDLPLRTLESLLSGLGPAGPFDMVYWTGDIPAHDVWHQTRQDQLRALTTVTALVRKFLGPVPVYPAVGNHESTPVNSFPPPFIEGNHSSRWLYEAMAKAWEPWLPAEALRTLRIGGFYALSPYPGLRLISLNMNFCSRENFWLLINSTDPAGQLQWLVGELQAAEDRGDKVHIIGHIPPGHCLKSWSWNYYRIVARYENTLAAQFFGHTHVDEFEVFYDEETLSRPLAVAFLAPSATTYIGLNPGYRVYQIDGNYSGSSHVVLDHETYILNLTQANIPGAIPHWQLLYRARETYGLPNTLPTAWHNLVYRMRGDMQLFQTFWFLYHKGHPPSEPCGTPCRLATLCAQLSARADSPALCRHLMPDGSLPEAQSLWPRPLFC
#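 Fluorescence read-out (Ex 386 nm, Em 447 nm) after stopping the reaction at pH 10. Enzyme: ASM from human placenta; substrate HMU-PC0, 9 uM final; 60 min, 37 °C. Compound preincubation 10 min, ambient temperature.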
# Hits are given with their value; – = inactive; ? = inconclusive; · = not tested or not shown; ! = not confirmed by another sample; [ ] = dose if it differs, or a comment. Unless noted, calls come from the whole dose curve; as a rule, active = well fitted curve in the direction sought with a large enough effect; inconclusive = small, poorly fitted or top-dose-only effect, or another doubt; inactive = no such curve, though single readings can be large; an effect the other way counts as inactive or inconclusive.
SMILES,TDP1 cell CPT,IL-1B inflam inh,TGFb inhibitor,HepG2 tox,TDP1 cell noCPT,ASM inhibitor
Cc1ccc(OCC(=O)N(C)C2CCCCC2)c([N+](=O)[O-])n1,–,–,–,–,–,–
CC(C)(C)OC(=O)NCCCC[C@H](NC(=O)c1nc[nH]c1C(=O)N1CCc2ccccc2C1)C(=O)OC(C)(C)C,26µM,?,–,–,21µM,–
CCOC(=O)c1sc(NC(=O)C(C)Oc2ccc(OC)cc2)c(C(=O)OCC)c1C (stereo not drawn),?,·,–,–,?,·
COc1ccc(CCN(Cc2cc3ccc(C)cc3[nH]c2=O)C(C)=O)cc1OC,?,–,–,–,–,–
Cc1nc(C(=O)N2CCc3c([nH]c4ccccc34)C2c2ccccn2)cs1 (stereo not drawn),–,–,–,–,–,–
O=C(c1ccc(S(=O)(=O)N2CCCCCC2)cc1)N1CCCC(C(F)(F)F)C1 (stereo not drawn),?,–,–,–,?,–
COc1cccc(NC(=O)CSC2=Nc3ccccc3C3=NC(CC(=O)NCc4ccc5c(c4)OCO5)C(=O)N23)c1 (stereo not drawn),?,·,?,–,?,·
Cc1ccc(-c2cc(=O)c3cc(C)ccc3[nH]2)cc1,5.2µM,–,–,–,3.7µM,–
Cc1ccc2cc(C3CC(c4ccco4)=NN3C(=O)CCC(=O)O)c(Cl)nc2c1 (stereo not drawn),?,–,–,–,16µM,–
COc1cc(C=C(C(C)=O)C(C)=O)ccc1O,–,-67,–,–,?,–
COC(=O)CSc1nnc2cc(C)c3ccccc3n12,–,–,–,–,–,–
CNC(=O)COC(=O)c1ccccc1C(=O)c1ccc(Cl)c([N+](=O)[O-])c1,?,-107,–,–,?,–
COc1ccc([N+](=O)[O-])cc1NCC(=O)Nc1cc(S(=O)(=O)N2CCCCC2)ccc1C,14.6µM,–,?,–,23.1µM,–
COc1cccc(/C=C/c2nc(C#N)c(NCCc3ccccc3)o2)c1,?,·,–,–,15µM,·
Cc1ccc(CNC(=O)CN(C)S(=O)(=O)c2ccc3c(c2)c(=O)n(C)c(=O)n3C)cc1,–,·,–,–,–,·
O=C(CSc1nnc(CNC(=O)c2cccc(C(F)(F)F)c2)o1)NC1CCCC1,–,–,–,–,–,–
COc1ccccc1NC(=O)c1c(NCc2ccc(C)o2)sc2c1CCC(C)C2 (stereo not drawn),18µM,·,?,–,?,·
O=C(Nc1ncccc1O)c1cccc(S(=O)(=O)N2CCN(c3ccc(F)cc3)CC2)c1,?,–,–,–,?,–
NC(c1csc(Nc2ccc(C(=O)NCCCO)cn2)n1)c1ccccc1Cl (stereo not drawn),–,–,–,–,–,·
COc1cccc(-n2cc(C(=O)NCCc3ccc(C)cc3)c3ccccc3c2=O)c1,8.2µM,·,–,–,10.3µM,·
COc1ccc(S(=O)(=O)N2CCC(C(=O)NC(C)CCc3ccccc3)CC2)cc1 (stereo not drawn),–,·,–,–,–,–
CCc1cc2c3c(c1)C(C)CC(C)(C)N3C(=O)C2=O (stereo not drawn),?,–,?,–,?,–
CCCNc1ccc(S(=O)(=O)N(C(C)C)C(C)C)cn1,–,–,–,–,?,–
CC1CCN(C(=O)CCc2nnc3ccc(NCCCN4CCCC4=O)nn23)CC1,–,–,–,–,–,–
COc1ccc(NC(=O)C(=O)N2N=C3CCCCC3C2(O)C(F)(F)F)cc1 (stereo not drawn),–,–,–,–,–,–
SMILES,TDP1 cell CPT,IL-1B inflam inh,TGFb inhibitor,HepG2 tox,TDP1 cell noCPT,ASM inhibitor
Cn1c(=O)c2c(-c3ccccc3)n(-c3cccc(C#N)c3)cc2n(C)c1=O,16µM,·,–,–,23µM,·
O=C(OCCc1ccccn1)c1cccc([N+](=O)[O-])c1,–,–,–,–,–,–
COc1cccc(-c2nnc(SCC(=O)Nc3cc(C)on3)o2)c1,16.4µM,–,–,–,?,–
O=C(NCCOc1ccccc1)c1cc(S(=O)(=O)N2CCOCC2)ccc1F,?,–,–,–,–,–
CCOc1ccc(CCNC(=O)COC(=O)c2nn(C)c(=O)c3ccccc23)cc1OCC,–,–,–,–,–,–
NC(Cc1ccc(Cl)cc1)c1csc(NC(=O)NCCc2ccccc2)n1 (stereo not drawn),23µM,–,?,–,?,·
COc1ccc(NC(=O)c2c(NCc3ccc(C)o3)sc3c2CCCCC3)c(OC)c1,9.2µM,·,?,–,18µM,·
CCCn1c(=NC(=O)CS(=O)(=O)c2ccccc2)sc2cc(S(C)(=O)=O)ccc21,–,–,–,–,–,·
CC1CCCCN1C(=O)c1ccc2c(c1)N(Cc1ccc(F)cc1)C(=O)c1ccccc1S2(=O)=O (stereo not drawn),?,·,–,–,18.4µM,·
COC(=O)[C@H](C)NC(=O)c1cc2c(cn1)[nH]c1ccccc12,18.4µM,-85.5,–,–,18.4µM,–
CC(C)(C)OC(=O)NCc1ccc(CNC(=O)c2nc[nH]c2C(=O)N2CCc3ccccc3C2)cc1,?,–,?,–,18.4µM,–
CN(Cc1nc(-c2ccc(Cl)cc2)no1)S(=O)(=O)c1ccccc1,?,·,–,–,?,·
CS(=O)(=O)c1ccc(C(=O)N2CCN(C(=O)c3ccco3)CC2)cc1,–,–,–,–,–,–
CCCOc1ccc(C2C(=O)N(C3CCCCCC3)CC(=O)N2Cc2ccccc2OC)cc1OC (stereo not drawn),26µM,·,?,–,16µM,·
Cc1cc(F)ccc1S(=O)(=O)N1CCCOC1CNC(=O)C(=O)NCc1cccnc1 (stereo not drawn),–,–,–,–,–,–
COc1ccc([C@H]2CC(=O)C=C(c3ccc(C)cc3)C2)cc1OC,18µM,–,–,–,?,–
Cc1ccc(NC(=O)CN(C)C(=O)c2ccc3[nH]c4c(c3c2)CC(C)CC4)cc1 (stereo not drawn),?,-51,?,–,–,–
CC(=O)N1c2c(ccc3ccccc23)C(C)CC12CCCCC2 (stereo not drawn),?,–,?,–,?,–
